Results reported in the supplement of paper PMC12494721.
Where a name gives a salt, the structure may show the parent alone.

How the values were obtained:
Conditions in all cases: incubation time: 27 h, anaerobic, 37 °C;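 for the amine columns active = adjusted P below 0.05 in both replicates with a change the same way and a mean fold change under 0.8 or over 1.25; inactive = the rest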
[1] = test system: Clostridium sporogenes DSM 1664; assay: growth (OD595) fold change vs plate DMSO controls (fold change (ratio)); higher = more growth
Outline: (§1)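 Shaken 96-well cultures in mGAM, grown anaerobically for 27 h at 37 °C, were read at 595 nm. OD came from blank-subtracted readings, corrected for background with 20 µM compound solutions in water and scaled by a calibration factor of 5. Growth is the fold change versus the plate's median DMSO control. Values average 2 biological replicates, and any fold change above 1.5 is NA.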

Escherichia coli IAI1 [2] = assay: as above
Outline: as §1

[3] = test system: Klebsiella aerogenes DSM 30053; assay: as above
Outline: as §1

[4] = test system: Ruminococcus gnavus DSM 108212; assay: as above
Outline: as §1

[5] = test system: Klebsiella aerogenes DSM 30053; assay: fold change of Histamine concentration vs plate DMSO controls (fold change (ratio)); higher = more amine produced, active = hit call of the paper (significant change in both replicates, either direction)
Outline: (§2)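 In 80 µL wells, cultures of four gut bacterial strains in mGAM started at OD 0.1 before a 1:1 dilution and grew anaerobically at 37 °C for 27 h. Compounds were added to 20 µM final, except sweeteners at 50 µM final. After extraction of whole cultures with cold acetonitrile/methanol plus 0.1% formic acid and centrifugation, amines were measured by LC–triple-quadrupole MS in dynamic MRM mode against external calibration curves, with within-batch drift correction. Values give fold change over DMSO controls on the same plate, averaged across 2 biological replicates.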

[6] = test system: Clostridium sporogenes DSM 1664; assay: fold change of Tryptamine concentration vs plate DMSO controls (fold change (ratio)); higher = more amine produced, active = hit call of the paper (significant change in both replicates, either direction)
Outline: as §2

[7] = test system: Ruminococcus gnavus DSM 108212; assay: as above
Outline: as §2

Escherichia coli IAI1 [8] = assay: fold change of Putrescine concentration vs plate DMSO controls (fold change (ratio)); higher = more amine produced, active = hit call of the paper (significant change in both replicates, either direction)
Outline: as §2

[9] = test system: Klebsiella aerogenes DSM 30053; assay: as above
Outline: as §2

Escherichia coli IAI1 [10] = assay: fold change of Cadaverine concentration vs plate DMSO controls (fold change (ratio)); higher = more amine produced, active = hit call of the paper (significant change in both replicates, either direction)
Outline: as §2

[11] = test system: Klebsiella aerogenes DSM 30053; assay: as above
Outline: as §2

[12] = test system: Ruminococcus gnavus DSM 108212; assay: fold change of 2-Phenylethylamine concentration vs plate DMSO controls (fold change (ratio)); higher = more amine produced, active = hit call of the paper (significant change in both replicates, either direction)
Outline: as §2

SMILES	growth [1]	growth (Escherichia coli IAI1 [2])	growth [3]	growth [4]	fold change of Histamine concentration [5]	fold change of Tryptamine concentration [6]	fold change of Tryptamine concentration [7]	fold change of Putrescine concentration (Escherichia coli IAI1 [8])	fold change of Putrescine concentration [9]	fold change of Cadaverine concentration (Escherichia coli IAI1 [10])	fold change of Cadaverine concentration [11]	fold change of 2-Phenylethylamine concentration [12]
C=C1c2c(Cl)ccc(O)c2C(O)=C2C(=O)[C@]3(O)C(O)=C(C(N)=O)C(=O)[C@@H](N(C)C)[C@@H]3[C@@H](O)[C@H]12.O=C(O)c1cc(S(=O)(=O)O)ccc1O [Meclocycline sulfosalicylate] (20 µM)	0.0138	0.000715	0.0719	0.113	0.0573 (active)	0.0133 (active)	0.0772 (active)	0.14 (active)	0.444 (active)	0.447 (active)	0.514 (active)	0.11 (active)
CC(=O)NC[C@H]1CN(c2ccc(N3CCOCC3)c(F)c2)C(=O)O1 [Linezolid] (20 µM)	0	0.788	0.985	0.196	0.819 (inactive)	0.0335 (active)	0.112 (active)	0.59 (active)	1 (inactive)	0.777 (active)	1 (inactive)	0.119 (active)
Cn1c(NCCN(CCO)CCCc2ccc([N+](=O)[O-])cc2)cc(=O)n(C)c1=O [Nifekalant] (20 µM)	1.11	1.06	1.08	1.22	0.994 (inactive)	1.01 (inactive)	1.01 (inactive)	1.04 (inactive)	1.02 (inactive)	0.971 (inactive)	1.01 (inactive)	0.997 (inactive)
Cc1ccnc2c1NC(=O)c1cccnc1N2C1CC1 [Nevirapine] (20 µM)	0.962	0.959	1.01	0.868	0.914 (inactive)	1 (inactive)	1.12 (inactive)	0.955 (inactive)	1.02 (inactive)	1.02 (inactive)	1.01 (inactive)	1.12 (inactive)
Cc1c(Nc2ncccc2C(=O)O)cccc1C(F)(F)F [Flunixin meglumine] (20 µM)	0.944	1.04	1.05	1.15	0.909 (inactive)	1.03 (inactive)	0.992 (inactive)	1.07 (inactive)	0.959 (inactive)	1.01 (inactive)	1 (inactive)	1.02 (inactive)
C=C1/C(=C\C=C2/CCC[C@]3(C)[C@@H]([C@H](C)/C=C/[C@@H](O)C4CC4)CC[C@@H]23)C[C@@H](O)C[C@@H]1O [Calcipotriene] (20 µM)	1.07	0.96	1.02	1.3	1.02 (inactive)	0.952 (inactive)	1.01 (inactive)	1.01 (inactive)	1.01 (inactive)	0.969 (inactive)	1 (inactive)	0.981 (inactive)
Cc1ccc(S(=O)(=O)NC(=O)NN2CC3CCCC3C2)cc1 (stereo not given) [Gliclazide] (20 µM)	1.15	1.06	0.986	0.999	1.04 (inactive)	1.06 (inactive)	1.12 (inactive)	0.995 (inactive)	1 (inactive)	0.883 (inactive)	1 (inactive)	1.12 (inactive)
CCN(CC)C(=O)c1ccc(O)c(OC)c1 [Ethamivan] (20 µM)	1.12	1.02	1.05	0.873	0.973 (inactive)	1.02 (inactive)	1.04 (inactive)	1.02 (inactive)	1.02 (inactive)	1.01 (inactive)	1.01 (inactive)	1.05 (inactive)
CCSc1ccc2c(c1)N(CCCN1CCN(C)CC1)c1ccccc1S2 [Thiethylperazine maleate] (20 µM)	1.26	1.05	1.17	0.847	1.01 (inactive)	0.971 (inactive)	0.851 (inactive)	1.07 (inactive)	1.07 (inactive)	1.06 (inactive)	1.05 (inactive)	0.915 (inactive)
CC[C@H]1OC(=O)C[C@@H](O)[C@H](C)[C@@H](O[C@@H]2O[C@H](C)[C@@H](O[C@H]3C[C@@](C)(O)[C@@H](O)[C@H](C)O3)[C@H](N(C)C)[C@H]2O)[C@@H](CC=O)C[C@@H](C)C(=O)/C=C/C(C)=C/[C@@H]1CO[C@@H]1O[C@H](C)[C@@H](O)[C@@H](OC)[C@H]1OC [Tylosin] (20 µM)	0	0.953	0.966	0.0976	0.792 (inactive)	0.0522 (active)	0.0892 (active)	0.849 (inactive)	1.05 (inactive)	0.984 (inactive)	1.02 (inactive)	0.105 (active)
C[C@H](CCC(=O)O)[C@H]1CC[C@H]2[C@@H]3[C@@H](O)C[C@@H]4C[C@H](O)CC[C@]4(C)[C@H]3CC[C@]12C [Urosiol] (20 µM)	0.969	1.05	1.06	1.02	0.998 (inactive)	1.08 (inactive)	1.08 (inactive)	1.01 (inactive)	0.961 (inactive)	0.954 (inactive)	1.05 (inactive)	1.1 (inactive)
Cc1c(-c2ccccc2)oc2c(C(=O)OCCN3CCCCC3)cccc2c1=O [Flavoxate hydrochloride] (20 µM)	1.09	1.01	1.06	1.14	1.01 (inactive)	1.05 (inactive)	1.03 (inactive)	1 (inactive)	1 (inactive)	1.03 (inactive)	1 (inactive)	1.02 (inactive)
Nc1nc(=O)n([C@@H]2CS[C@H](CO)O2)cc1F [(-) Emtricitabine] (20 µM)	1.11	0.995	0.981	1.12	1.01 (inactive)	1.03 (inactive)	1.03 (inactive)	1.01 (inactive)	0.985 (inactive)	0.996 (inactive)	0.991 (inactive)	1.06 (inactive)
N=C(N)N1CCc2ccccc2C1 [Debrisoquin sulfate] (20 µM)	1.11	1	1.02	1.13	1.01 (inactive)	1.03 (inactive)	1.02 (inactive)	1.03 (inactive)	1 (inactive)	0.999 (inactive)	0.993 (inactive)	1.05 (inactive)
Cc1cc(=O)oc2cc(O)ccc12 [Hymecromone] (20 µM)	1.23	1.04	0.98	1.02	1.04 (inactive)	1.06 (inactive)	0.953 (inactive)	1 (inactive)	1.01 (inactive)	0.999 (inactive)	0.994 (inactive)	0.95 (inactive)
O=C1CCC(N2C(=O)c3ccccc3C2=O)C(=O)N1 (stereo not given) [Thalidomide] (20 µM)	1.13	0.98	1.04	1.15	1 (inactive)	1 (inactive)	0.971 (inactive)	0.97 (inactive)	1.02 (inactive)	1.02 (inactive)	1 (inactive)	0.981 (inactive)
Clc1ccc(C(Cn2ccnc2)OCc2c(Cl)cccc2Cl)c(Cl)c1 (stereo not given) [Isoconazole] (20 µM)	0.999	0.858	0.862	0.0371	1 (inactive)	0.846 (inactive)	0.265 (active)	1.01 (inactive)	1.01 (inactive)	0.966 (inactive)	1 (inactive)	0.289 (active)
O=C1c2c(O)cccc2Cc2cccc(O)c21 [Anthralin] (20 µM)	1.07	0.981	1.03	0.95	1.05 (inactive)	1.1 (inactive)	0.996 (inactive)	1.02 (inactive)	1.01 (inactive)	0.992 (inactive)	0.999 (inactive)	0.91 (inactive)
CC#CCn1c(N2CCC[C@@H](N)C2)nc2c1c(=O)n(Cc1nc(C)c3ccccc3n1)c(=O)n2C [Linagliptin] (20 µM)	1.01	1.03	0.993	0.856	1.08 (inactive)	1.07 (inactive)	1.02 (inactive)	1.01 (inactive)	1.02 (inactive)	0.983 (inactive)	0.996 (inactive)	0.997 (inactive)
OCc1cc(C(O)CNCCCCCCOCCCCc2ccccc2)ccc1O (stereo not given) [Salmeterol] (20 µM)	1.17	1.02	1	0.975	1.04 (inactive)	1.04 (inactive)	0.936 (inactive)	1.07 (inactive)	0.975 (inactive)	1.02 (inactive)	0.986 (inactive)	0.981 (inactive)
Cc1onc(-c2ccccc2)c1C(=O)N[C@@H]1C(=O)N2[C@@H]1SC(C)(C)[C@@H]2C(=O)O [Oxacillin sodium] (20 µM)	0	0.994	1.01	0	0.996 (inactive)	0.0257 (active)	0.0465 (active)	0.949 (inactive)	0.992 (inactive)	1.01 (inactive)	0.984 (inactive)	0.0469 (active)
NS(=O)(=O)c1cc2c(cc1Cl)NC(C(Cl)Cl)NS2(=O)=O (stereo not given) [Trichlormethiazide] (20 µM)	1.14	1.08	1.01	1.07	1.05 (inactive)	1.05 (inactive)	1.03 (inactive)	1.11 (inactive)	1.02 (inactive)	1.03 (inactive)	0.984 (inactive)	1.01 (inactive)
O=C(O)c1cccnc1Nc1cccc(C(F)(F)F)c1 [Niflumic acid] (20 µM)	0.913	1.08	0.996	1.32	1.05 (inactive)	1.04 (inactive)	1.02 (inactive)	1.08 (inactive)	1.01 (inactive)	0.996 (inactive)	0.993 (inactive)	0.988 (inactive)
C[C@H](CCC(=O)O)[C@H]1CC[C@H]2[C@@H]3[C@H](O)C[C@@H]4C[C@H](O)CC[C@]4(C)[C@H]3CC[C@]12C [Chenodiol] (20 µM)	1.06	0.995	1.02	1.01	1 (inactive)	1.03 (inactive)	1.03 (inactive)	1 (inactive)	0.999 (inactive)	1.04 (inactive)	1.02 (inactive)	0.994 (inactive)
COC(=O)C1=C(C)NC(C)=C(C(=O)OC(C)C)C1c1cccc2nonc12 (stereo not given) [Isradipine] (20 µM)	0.941	1.06	0.997	1.22	1.09 (inactive)	0.944 (inactive)	1.03 (inactive)	1.04 (inactive)	1.01 (inactive)	0.991 (inactive)	1 (inactive)	1.01 (inactive)
